Source: PubChem BioAssay (National Center for Advancing Translational Sciences (NCATS))
Only some compounds are listed: those with a hit (about 5.9% of all), similar ones and a draw of the others.
Coupling enz: inhibits coupling enzyme system, counter-screen for aldolase hits; coupling enzyme system counterscreen, AmpLite Red fluorescence; activity change, negative = inhibition, % at 58.2 µM, hits read low; 290,000 compounds, 0.67% hits; in the data active = activity change below about -30%
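Coupling enzymes only (glyceraldehyde-3-phosphate) + compound, at 57.5 uM final, 10 min RT; add substrate/coupling/AmpLite Red mix, 20 min RT; fluorescence ex 525/em 598 nm. Actives flag coupling-system interference.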
TrxR1 inh: blocks rat thioredoxin reductase 1 | Potency, µM (highest dose often 114 µM), without a hit: top-dose activity change, negative = inhibition, actives largely listed as inhibitors | AID 588453 | 390,000 compounds, 1% hits | O89049 | recombinant rTrxR1, NADPH fluorescence consumption, selenite substrate; note: potency is the fitted concentration of half-maximal effect; nearly all actives have a fitted effect of over 65% in size
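Rat TrxR1 (90 nM in the dispensed reagent) was pre-reduced with 400 uM NADPH for 5 min at room temperature, then incubated with compound for 15 min. After 400 uM selenite was added, NADPH fluorescence (Ex 340/Em 450 nm) was followed for 8 min.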
Gal4-VP16 FLuc: inhibits Gal4-VP16 luciferase reporter, ROR gamma counter-screen; Drosophila S2 Gal4-VP16 UAS-luciferase, luminescence, 20 h; Potency, µM (doses to about 53.6 µM), for inactives: at the top dose activity, negative = inhibition, most hits filed as inhibitors; 310,000 compounds, 3.5% hits; AID 2546;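 note: Gal4-VP16 expression switched on by copper sulfate through the metallothionein promoter; potency is the fitted concentration of half-maximal effect; nearly all actives have a fitted effect of over 50% in size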
RORg inh: inhibitors of mouse ROR gamma transcriptional activity; P51450; Drosophila S2 Gal4-RORgamma UAS-luciferase reporter, 20 h; Potency, µM (top dose mostly 53.6 µM), for the others: at the highest dose activity change, negative = inhibition, hits mostly inhibitors; 310,000 compounds, 5.4% hits; AID 2551; note: potency is the fitted concentration of half-maximal effect; nearly all actives have a fitted effect of over 60% in size
Target sequence (P51450 whole entry, looked up, the tested form may be a part): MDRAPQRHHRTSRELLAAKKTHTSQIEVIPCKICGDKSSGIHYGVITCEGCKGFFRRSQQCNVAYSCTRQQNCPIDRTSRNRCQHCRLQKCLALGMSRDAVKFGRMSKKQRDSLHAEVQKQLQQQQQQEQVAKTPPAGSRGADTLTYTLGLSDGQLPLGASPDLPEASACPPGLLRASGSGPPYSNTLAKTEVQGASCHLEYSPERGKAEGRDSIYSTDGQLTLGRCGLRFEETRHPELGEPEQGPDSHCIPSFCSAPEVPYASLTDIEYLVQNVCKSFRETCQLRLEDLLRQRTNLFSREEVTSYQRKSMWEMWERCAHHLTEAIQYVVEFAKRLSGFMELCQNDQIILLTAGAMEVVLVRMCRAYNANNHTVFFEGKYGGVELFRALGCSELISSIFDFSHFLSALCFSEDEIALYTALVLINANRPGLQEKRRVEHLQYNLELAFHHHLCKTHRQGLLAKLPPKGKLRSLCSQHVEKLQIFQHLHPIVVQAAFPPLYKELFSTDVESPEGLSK
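A Gal4/UAS one-hybrid system in insect cells: metallothionein-promoter Gal4–ROR gamma fusion plus Photinus luciferase reporter. Copper sulfate 700 uM final, 20 hr ambient incubation, luminescent detection after 10 min with reagent.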
GALK inhibitor: blocks human galactokinase activity; Potency, µM (series often up to 57.5 µM), inactives show at the highest dose activity change, negative = inhibition, usual class: inhibitors; 270,000 compounds, 0.007% hits; P51570; AID 1868; Purified GALK, Kinase-Glo residual ATP luminescence; note: potency is the fitted concentration of half-maximal effect
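Luminescence from leftover ATP (Ultra-Glo luciferase/luciferin) served as read-out after a 1 h room-temperature reaction of 5 nM GALK with 35 uM ATP and 100 uM galactose.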
TrxR1 substrate: is turned over as a substrate by rat TrxR1; purified TrxR1 substrate turnover, NADPH consumption readout; Potency, µM (highest dose often 114 µM), for inactives: at the top dose activity change, negative = substrate turnover; 390,000 compounds, 0.01% hits; AID 588456; O89049; note: potency is the fitted concentration of half-maximal effect; nearly all actives have a fitted effect of over 50% in size
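Rat TrxR1, dispensed at 90 nM, was prereduced with 400 uM NADPH (final) for 5 min at ~22 deg C, then incubated with compound 15 min before 400 uM selenite. A first-read NADPH fluorescence drop versus no-compound background flagged substrates.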
* hit, by the source's call; u = inconclusive; x = not tested or not shown; [ ] = remark or other dose. Unless noted, calls come from the whole dose curve; as a rule, active = well fitted curve in the direction sought with a large enough effect; inconclusive = small, poorly fitted or top-dose-only effect, or another doubt; inactive = no such curve, though single readings can be large; an effect the other way counts as inactive or inconclusive. % is set by controls: 0 for no effect and ±100 for the full control effect.

SMILES	Coupling enz	TrxR1 inh	Gal4-VP16 FLuc	RORg inh	GALK inhibitor	TrxR1 substrate
CCN(C(=O)COc1nc(C)cc(C)c1C#N)c1ccccc1	2	-14%	1%	-11%	-2%	-9%
COc1ccc(C2CC(c3ccccc3)n3nc(NC(=O)c4cccs4)nc3N2)cc1 (stereo unspecified)	2	6%	5µM*	3.5µM*	-2%	2%
Cc1ccc2nc(-c3ccccn3)c(Nc3ccccc3C)n2c1	-4	14%	-7%[10 µM]	14µM*	0%	-7%
COc1ccc(OCC(=O)N2c3ccc(C)cc3C3CN(C)CCC32)cc1 (stereo unspecified)	2	0%[57.1 µM]	2%	1%	12%	8%[57.1 µM]
Oc1cccnc1CN1CCOCC1	x	-21%	x	x	x	8%[57.1 µM]
COc1ccccc1-n1c(-c2ccc(Cl)cc2)c[nH]c1=S	-3	u	7.1µM*	2.8µM*	0%	-4%
O=C1/C(=C/c2ccc(N3CCCC3)cc2)NC(=S)N1C1CC1	-1	0%	11µM*	7.1µM*	-5%	-2%
CCn1c(COc2cccc(C)c2)nnc1SCC(=O)N1CCCC1	-2	19%	-8%	u	1%	10%
CNC(=S)NNC(=O)c1sc2cc(C(F)(F)F)cnc2c1-c1ccccn1	-12	24%[11.4 µM]	-18%	1.1µM*	7%	8%[11.4 µM]
CC1(C)Cc2c(C#N)c(N3CCN(C(=O)c4ccco4)CC3)nc(-c3ccco3)c2CS1	1	7.1µM*	2%	u	-3%	27%
CCOc1cc(CNc2ccc3[nH]c(=O)[nH]c3c2)ccc1OCC(=O)NC(C)(C)C	-33*	7%	x	-25%[0.365 µM]	1%	4%
CNC(=S)N(C1=NCC(c2ccc([N+](=O)[O-])cc2)S1)c1ccccc1 (stereo unspecified)	-1	12%	5%	-8%	-4%	3%
CCc1nnc(N/N=C/c2ccc(N3CCC(C)CC3)c([N+](=O)[O-])c2)n1N	-27	5%	u	10µM*	-1%	-8%
C=CCn1c(COc2ccc(F)cc2)nnc1SCC(=O)c1c[nH]c2c(CC)cccc12	3	20%	-15%	-10%	0%	-1%
O=C(O)c1cc(N(Cc2ccccc2O)Cc2cc(O)ccc2O)ccc1O	-1	x	-15%	28%	x	x
COc1nc2cc(C)ccc2cc1-c1noc(-c2cccnc2)n1	0	x	-18%	-3%	0%	x
Cc1ccc(NS(=O)(=O)N2CCOCC2)c(C)c1	-1	31%	-5%	3%	-2%	2%
C#CCOCCOCCOCCNc1nc(N2CCN(C(=O)[C@H](CCCCN)n3cc(CCCC)nn3)CC2)nc(N2CCN(C(=O)[C@H](Cc3ccc(O)cc3)n3cc(CCO)nn3)CC2)n1	1	14µM*	-3%	2%	x	10%[57.1 µM]
O=C(NCc1ccccc1)c1n[nH]nc1-c1ccccc1O	2	1%	5%	u	9%	-2%
Cc1nc2nc(-c3ccc(F)cc3)cn2nc1C	0	39%[57.1 µM]	u	u	12%	157%[57.1 µM]
Cc1cc(C)n(-c2nc(Nc3ccccc3)nc(-n3nc(C)cc3C)n2)n1	1	16%	-13%	-36%	-3%	10%
COc1ccc(C(=O)/C=C/Sc2nc3ccccc3o2)cc1	0	1µM*	-17%	u	-3%	-6%
CC(=O)c1cccc(NC(=O)c2cc(-c3ccco3)on2)c1	1	-4%	-1%	-25%	-1%	-4%
COc1ccc(C(=O)CSc2nc(-c3ccccn3)nc(C)c2Cl)cc1	4	10%[57.1 µM]	u	2.8µM*	x	14%[57.1 µM]
O=C(CN1C(=O)NC(c2ccccc2)(c2ccccc2)C1=O)N1CCN(c2ccccc2F)CC1	x	34%	x	x	x	-1%
SMILES	Coupling enz	TrxR1 inh	Gal4-VP16 FLuc	RORg inh	GALK inhibitor	TrxR1 substrate
Cc1ccc(C(=O)COC(=O)CCN2C(=O)C3C4CCC(C4)C3C2=O)cc1[N+](=O)[O-] (stereo unspecified)	x	26%	-4%	-5%	-6%	-1%
C/C(CC(=O)Nc1cccc(Br)c1)=N\NC(=O)c1ccc(O)cc1O	6	u	u	0.89µM*	x	4%
O=C(NC(=S)NCc1cccnc1)c1cc(Br)ccc1Cl	x	24%	u	22µM*	4%	3%
Fc1cccc(C2NC(=S)NC3=C2N2CCC3CC2)c1 (stereo unspecified)	-2	9%	-9%	-35%	0%	2%
CCOC(=O)c1c(C)[nH]c(C(=O)N/N=C/c2cc([N+](=O)[O-])ccc2O)c1C	1	1%	u	2.2µM*	-2%	-4%
CC[C@@]1(O)C(=O)OCc2c1cc1n(c2=O)Cc2cc3c([N+](=O)[O-])cccc3nc2-1	x	x	0.63µM*	u	x	x
CCCOc1ccc(-c2c(C(=O)N/N=C/c3ccsc3)nnn2-c2nonc2N)cc1	x	18%	u	7.9µM*	0%	5%
Cc1ccc(N=Nc2c(C)[nH]n(C(N)=S)c2=O)cc1	-1	2%[57.1 µM]	0.89µM*	0.32µM*	3%	-9%[57.1 µM]
Cc1ccc(Cl)cc1NC(=O)Cn1c(=O)cc(C)c2c(C)nn(C)c21	x	10%[57.1 µM]	x	x	x	0%[57.1 µM]
O=C(NC(=S)Nc1ccccc1Br)c1ccc2c(c1)OCO2	x	u	8.9µM*	4.5µM*	-2%	-13%
CC(C)(C)c1ccc(C(=O)NC(=S)NCc2ccco2)cc1	x	u	7.9µM*	6.3µM*	4%	-2%
COc1ccccc1C1=NOC(C)(c2nnc(Cc3ccccc3)o2)C1 (stereo unspecified)	x	-1%[57.1 µM]	x	x	x	-8%[57.1 µM]
C/C(CC(=O)C(F)(F)F)=N\NC(=O)/C(C#N)=C/N(C)C	1	23%	u	8.9µM*	-2%	-1%
S=c1[nH]nc(-c2ccc(Cl)cc2Cl)n1-c1ccc(Cl)cc1	0	-8%	u	6.3µM*	0%	-6%
COc1ccccc1NC(=S)NCCc1ccccc1	0	6%[57.1 µM]	u	6.3µM*	4%	-8%
CCN(CC)c1ccc(C(=O)N/N=C(\C)c2ccc(O)cc2)cc1	2	-14%	-6%	-33%	0%	-14%
Cc1cc(C)cc(NC(=O)CSc2nnc(-c3ccccc3C)o2)c1	0	5%[57.1 µM]	u	-30%	-2%	-1%[57.1 µM]
Cc1cc2cc(CNC(=S)Nc3ccc(OC(F)F)cc3)ccc2n1C	-6	-16%	-4%	-27%	x	-4%
Oc1ccc(N=Nc2ccccc2C(F)(F)F)c2cccnc12	-2	13%[57.1 µM]	3.5µM*	3.5µM*	2%	0%[57.1 µM]
Cc1cc(NC(=O)CSc2nnc(CNC(=O)c3ccc(C(C)(C)C)cc3)o2)no1	-2	4%	-1%	-14%	4%	-1%
